Results as given in PubChem BioAssay.

These molecules were tested against Calmodulin-1 (Homo sapiens) (UniProt P0DP23) (assay: small molecules binding calmodulin-1 with EGTA – biochemical, small-molecule microarray, Cy5-labelled CALM1, profiling panel (AID 1111;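 also: labelled calmodulin applied in Tris saline Tween buffer holding calcium plus EGTA and DTT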)). Settings: Cy5-CALM1 binding fluorescence, higher = more signal.

Compound	composite z-score
C[C@@H]1ON(c2cccc(C(=O)OC(C)(C)C)c2)[C@H](c2ccc(Br)cc2)[C@H]1C(=O)N1C(=O)OC[C@H]1Cc1ccccc1	0.702
O=C1C2C=CC(C(O)c3ccc(F)cc3)N(Nc3ccccc3F)C2C(=O)N1c1ccccc1 (stereo unspecified)	1.23
COc1ccc(CCN2C(=O)[C@@]3(Cc4ccccc42)c2ccccc2C(=O)N(Cc2ccccc2C(F)(F)F)[C@H]3c2ccc(CO)cc2)cc1	0.238
COC(=O)[C@@]1(Cc2ccc(OC)cc2)[C@H]2c3cc(C(=O)N4CCCC4)n(Cc4ccsc4Br)c3C[C@H]2CN1C(=O)c1ccccc1	1.1
O=C1NC(=O)C2C1C=CC(C(O)Cc1ccccc1)N2Nc1ccc(Cl)cc1Cl (stereo unspecified)	1.73
COC(=O)[C@@]1(Cc2ccccc2)[C@H]2c3cc(C(=O)N4CCCC4)n(CC4CC4)c3C[C@H]2CN1C(=O)c1ccccc1	1.13
COC(=O)[C@@]1(Cc2ccc(F)cc2)[C@H]2c3cc(C(=O)N4CCCC4)n(Cc4ccc(C)o4)c3C[C@H]2CN1C(=O)c1ccccc1	1.48
COc1cc2c(cc1OC)CN(C(=O)[C@H]1[C@@H]3C(=O)O[C@@H](c4ccccc4)[C@@H](c4ccccc4)N3[C@@H](c3ccc(O)cc3)[C@]13C(=O)Nc1ccc(C#CC4=CCCCC4)cc13)CC2	1.61
[N-]=[N+]=Nc1ccccc1[C@H]1OC(c2ccc(OCCCO)cc2)=N[C@@]1(Cc1ccccc1)C(=O)O	0.577
CC(C)N1C(=O)[C@@]2(Cc3ccccc31)c1ccccc1C(=O)N(C1CCCCC1)[C@H]2c1ccc(CO)cc1	-0.435
CCOC(=O)[C@H]1C/C=C/C[C@H](C(=O)OCC)C(=O)O[C@H]2[C@@H](OC)O[C@H](CO)[C@@H](OC(=O)Nc3ccc(C#N)cc3)[C@@H]2OC1=O	0.917
CCCC=C(CCC)[C@@H](NS(=O)(=O)c1cccs1)c1ccc(C(=O)OC)cc1	1.6
COC(=O)[C@@]1(Cc2ccc(F)cc2)[C@H]2c3cc(C(=O)N(C)C)n(Cc4nc5ccccc5[nH]4)c3C[C@H]2CN1C(=O)c1ccccc1	1.42
CC(C)(C)OC(=O)CC[C@@]1(C(=O)NCC(O)CO)N=C(c2ccc(OCCCO)cc2)O[C@@H]1c1ccccc1N=[N+]=[N-] (stereo partly specified)	1.67
CCOc1cc(C(O)C2C=CC3C(=O)N(c4ccccc4)C(=O)C3N2Nc2ccccc2)ccc1O (stereo unspecified)	0.0041
CN1C(=O)C2C=CC(C(O)Cc3ccccc3)N(Nc3ccccc3)C2C1=O (stereo unspecified)	1.08
COC(=O)C(CC#Cc1ccc2c(c1)[C@]1(C(=O)N2)[C@H](c2ccc(O)cc2)N2[C@H](c3ccccc3)[C@H](c3ccccc3)OC(=O)[C@H]2[C@@H]1C(=O)Nc1nc2ccccc2s1)C(=O)OC	1.26
COc1ccc(C(=O)Nc2ccc(CN3C(=O)[C@@]4(O[C@@H](CCO)[C@H]([Si](C)(C)c5ccc(OC)cc5)[C@H]4C)c4ccccc43)cc2)cc1	0.0404
COCCOC(=O)N1C(=O)[C@@]2(c3cc(C#Cc4ccc(OC)cc4)ccc31)[C@H](C(=O)N1CCCCCCC1)[C@H]1C(=O)O[C@H](c3ccccc3)[C@H](c3ccccc3)N1[C@@H]2c1ccc(OCCO)cc1	1.88
O=C1O[C@H](c2ccccc2)[C@H](c2ccccc2)N2[C@H]1[C@@H](C(=O)O)[C@]1(C(=O)Nc3ccc(C#CCCO)cc31)[C@H]2c1ccc(O)cc1	0.415
CC(C)(C)C(=O)N[C@@H](c1ccc(Cl)cc1)[C@]1(C)C[C@H]1C1CCCCC1	1.27
O=C(NCc1ccccc1)[C@@]1(Cc2ccccc2)N=C(c2ccc(OCCCO)cc2)O[C@H]1c1ccccc1	2.36
CC(C)(C)OC(=O)CC[C@@]12N=C(c3ccc(OCCCO)cc3)O[C@@H]1c1ccccc1N(CCS(=O)(=O)c1ccccc1)C2=O	0.887
[N-]=[N+]=NCc1ccccc1[C@@H]1OC(c2ccc(OCCCO)cc2)=N[C@]1(Cc1ccccc1N=[N+]=[N-])C(=O)N1CCOCC1	1.97
COCCOC(=O)N1C(=O)[C@@]2(c3cc(C#CC4(O)CCCCCC4)ccc31)[C@H](c1ccc(O)cc1)N1[C@H](c3ccccc3)[C@H](c3ccccc3)OC(=O)[C@H]1[C@@H]2C(=O)Nc1nc2ccccc2s1	2.01
COCCOC(=O)N1C(=O)[C@@]2(c3cc(C#CC4=CCCCC4)ccc31)[C@H](C(=O)N1CCc3cc(OC)c(OC)cc3C1)[C@H]1C(=O)O[C@H](c3ccccc3)[C@H](c3ccccc3)N1[C@@H]2c1ccc(OCCO)cc1	0.526

The molecules below were run against Calmodulin-1 (Homo sapiens) (UniProt P0DP23) (assay: small molecules binding Ca-loaded calmodulin-1 – biochemical, small-molecule microarray, Cy5-labelled CALM1, plus calcium, artefact control for SMM control-protein annotation, profiling panel (AID 1112;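 also: score merges spot fluorescence with signal to noise from triplicate slides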)). Settings: Cy5-CALM1 binding fluorescence, higher = more signal.

Compound	composite z-score
O=C1[C@H]2C=C(Br)[C@H](C[C@@H]2c2ccccc2)[C@@]12CO2	-0.441
COc1ccc(C#Cc2ccc3c(c2)[C@]2(C(=O)N3)[C@H](c3ccccc3OCCO)N3[C@H](c4ccccc4)[C@H](c4ccccc4)OC(=O)[C@H]3[C@@H]2C(=O)O)cc1	1.05
O=C1O[C@H](c2ccccc2)[C@H](c2ccccc2)N2[C@H]1[C@@H](C(=O)N1CCN(c3ncccn3)CC1)[C@]1(C(=O)Nc3ccc(C#CC4=CCCCC4)cc31)[C@H]2c1ccc(O)cc1	0.336
C=CC[C@@]1(C(N)=O)N=C(c2ccc(OCCCO)cc2)O[C@@H]1c1ccccc1CN=[N+]=[N-]	0.767
COC(=O)[C@@]1(Cc2ccccc2)[C@H]2c3cc(C(=O)N4CCCC4)n(Cc4nc5ccccc5[nH]4)c3C[C@H]2CN1C(=O)c1ccccc1	1.53
O=C1O[C@H](c2ccccc2)[C@H](c2ccccc2)N2[C@H]1[C@@H](C(=O)O)[C@]1(C(=O)Nc3ccc(C#CC4=CCCCC4)cc31)[C@H]2c1ccccc1OCCO	0.179
COCCOC(=O)N1C(=O)[C@@]2(c3cc(C#Cc4ccc(OC)cc4)ccc31)[C@H](c1ccccc1OCCO)N1[C@H](c3ccccc3)[C@H](c3ccccc3)OC(=O)[C@H]1[C@@H]2C(=O)N1CCN(c2ncccn2)CC1	0.805
C=C/C=C/[C@H]1C(=C)CN([C@@H](Cc2ccccc2)C(=O)OC)[C@@H]1[C@H](O)Cc1ccccc1	-1.1
C=CCOC(=O)[C@H]1[C@@H]2C(=O)O[C@@H](c3ccccc3)[C@@H](c3ccccc3)N2[C@@H](c2ccc(OCCOC(=O)[C@@H]3C[C@@H]4C(=O)N[C@@H](CCCC[N+](C)(C)C)C(=O)N4[C@@H]3c3ccc(O)cc3)cc2)[C@]12C(=O)Nc1ccccc12	-0.499
C[C@@H]1ON(c2cccc(C(=O)OC(C)(C)C)c2)[C@H](c2ccc(Br)cc2)[C@H]1C(=O)N1C(=O)OC[C@H]1Cc1ccccc1	-0.367
O=C1C2C=CC(C(O)c3ccc(F)cc3)N(Nc3ccccc3F)C2C(=O)N1c1ccccc1 (stereo unspecified)	0.367
COc1ccc(CCN2C(=O)[C@@]3(Cc4ccccc42)c2ccccc2C(=O)N(Cc2ccccc2C(F)(F)F)[C@H]3c2ccc(CO)cc2)cc1	-0.839
COC(=O)[C@@]1(Cc2ccc(OC)cc2)[C@H]2c3cc(C(=O)N4CCCC4)n(Cc4ccsc4Br)c3C[C@H]2CN1C(=O)c1ccccc1	0.696
O=C1NC(=O)C2C1C=CC(C(O)Cc1ccccc1)N2Nc1ccc(Cl)cc1Cl (stereo unspecified)	0.634
COC(=O)[C@@]1(Cc2ccccc2)[C@H]2c3cc(C(=O)N4CCCC4)n(CC4CC4)c3C[C@H]2CN1C(=O)c1ccccc1	0.697
COC(=O)[C@@]1(Cc2ccc(F)cc2)[C@H]2c3cc(C(=O)N4CCCC4)n(Cc4ccc(C)o4)c3C[C@H]2CN1C(=O)c1ccccc1	0.558
COc1cc2c(cc1OC)CN(C(=O)[C@H]1[C@@H]3C(=O)O[C@@H](c4ccccc4)[C@@H](c4ccccc4)N3[C@@H](c3ccc(O)cc3)[C@]13C(=O)Nc1ccc(C#CC4=CCCCC4)cc13)CC2	0.0648
[N-]=[N+]=Nc1ccccc1[C@H]1OC(c2ccc(OCCCO)cc2)=N[C@@]1(Cc1ccccc1)C(=O)O	-0.0461
CC(C)N1C(=O)[C@@]2(Cc3ccccc31)c1ccccc1C(=O)N(C1CCCCC1)[C@H]2c1ccc(CO)cc1	-0.56
CCOC(=O)[C@H]1C/C=C/C[C@H](C(=O)OCC)C(=O)O[C@H]2[C@@H](OC)O[C@H](CO)[C@@H](OC(=O)Nc3ccc(C#N)cc3)[C@@H]2OC1=O	0.148
CCCC=C(CCC)[C@@H](NS(=O)(=O)c1cccs1)c1ccc(C(=O)OC)cc1	0.85
COC(=O)[C@@]1(Cc2ccc(F)cc2)[C@H]2c3cc(C(=O)N(C)C)n(Cc4nc5ccccc5[nH]4)c3C[C@H]2CN1C(=O)c1ccccc1	0.114
CC(C)(C)OC(=O)CC[C@@]1(C(=O)NCC(O)CO)N=C(c2ccc(OCCCO)cc2)O[C@@H]1c1ccccc1N=[N+]=[N-] (stereo partly specified)	0.414
CCOc1cc(C(O)C2C=CC3C(=O)N(c4ccccc4)C(=O)C3N2Nc2ccccc2)ccc1O (stereo unspecified)	-0.748
CN1C(=O)C2C=CC(C(O)Cc3ccccc3)N(Nc3ccccc3)C2C1=O (stereo unspecified)	0.85
COC(=O)C(CC#Cc1ccc2c(c1)[C@]1(C(=O)N2)[C@H](c2ccc(O)cc2)N2[C@H](c3ccccc3)[C@H](c3ccccc3)OC(=O)[C@H]2[C@@H]1C(=O)Nc1nc2ccccc2s1)C(=O)OC	0.213
COc1ccc(C(=O)Nc2ccc(CN3C(=O)[C@@]4(O[C@@H](CCO)[C@H]([Si](C)(C)c5ccc(OC)cc5)[C@H]4C)c4ccccc43)cc2)cc1	-0.608
COCCOC(=O)N1C(=O)[C@@]2(c3cc(C#Cc4ccc(OC)cc4)ccc31)[C@H](C(=O)N1CCCCCCC1)[C@H]1C(=O)O[C@H](c3ccccc3)[C@H](c3ccccc3)N1[C@@H]2c1ccc(OCCO)cc1	1.2
O=C1O[C@H](c2ccccc2)[C@H](c2ccccc2)N2[C@H]1[C@@H](C(=O)O)[C@]1(C(=O)Nc3ccc(C#CCCO)cc31)[C@H]2c1ccc(O)cc1	0.869
CC(C)(C)C(=O)N[C@@H](c1ccc(Cl)cc1)[C@]1(C)C[C@H]1C1CCCCC1	1.1
